Source: PubChem BioAssay (NCI)
Compounds without any hit were thinned out: in the full panel of roughly 83,000, 20% have a hit.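 Single-concentration screen, 48 h exposure, 96-well plates. Endpoint: percent growth. Below 10 = active.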 A number with no mark means an inactive call. Activity calls are given as the source filed them.

What was measured:
Test in all cases: NCI-60 one-dose screen, 48 h (100 = growth as untreated, 0 = no growth, -100 = all killed)
Conditions in all cases: 10 µM unless noted
RPMI-8226 leukemia = system: RPMI-8226 leukemia
OVCAR-8 ovarian = system: OVCAR-8 ovarian
OVCAR-5 ovarian = system: OVCAR-5 ovarian
OVCAR-4 ovarian = system: OVCAR-4 ovarian
SK-OV-3 ovarian = system: SK-OV-3 ovarian
IGROV1 ovarian = system: IGROV1 ovarian
OVCAR-3 ovarian = system: OVCAR-3 ovarian
HS 578T breast = system: HS 578T breast
NCI/ADR-RES ovarian = system: NCI/ADR-RES ovarian
T-47D breast = system: T-47D breast
MDA-MB-435 melanoma = system: MDA-MB-435 melanoma
SW-620 colon = system: SW-620 colon
MCF7 breast = system: MCF7 breast
HCT-116 colon = system: HCT-116 colon
HCC-2998 colon = system: HCC-2998 colon
KM12 colon = system: KM12 colon
BT-549 breast = system: BT-549 breast

| Structure (SMILES) | growth (RPMI-8226 leukemia) | growth (OVCAR-8 ovarian) | growth (OVCAR-5 ovarian) | growth (OVCAR-4 ovarian) | growth (SK-OV-3 ovarian) | growth (IGROV1 ovarian) | growth (OVCAR-3 ovarian) | growth (HS 578T breast) | growth (NCI/ADR-RES ovarian) | growth (T-47D breast) | growth (MDA-MB-435 melanoma) | growth (SW-620 colon) | growth (MCF7 breast) | growth (HCT-116 colon) | growth (HCC-2998 colon) | growth (KM12 colon) | growth (BT-549 breast) |
| --- | --- | --- | --- | --- | --- | --- | --- | --- | --- | --- | --- | --- | --- | --- | --- | --- | --- |
| CC1=C([Se]CC(OC(=O)CC[Se]c2ccccc2)C(=O)NCCCCCC(=O)OCc2ccccc2)C(=O)c2ccccc2C1=O (configuration not stated) | 49.1% | 10.6% | 39.7% | 42.5% | 39.4% | 15.9% | -3.7% (active) | -13.4% (active) | 11.9% | 56% | 20% | 104% | 30.2% | -3.51% (active) | 72% | 9.71% (active) | – |
| N#Cc1nc(C#N)c(Sc2ccccc2)c(Sc2ccccc2)c1Sc1ccccc1 | 0.263% (active) | 3.62% (active) | -71.3% (active) | -11.9% (active) | -10.3% (active) | -67.9% (active) | -87.7% (active) | 55.2% | 20.3% | -71.7% (active) | -14.2% (active) | -67.2% (active) | -72.1% (active) | -30.7% (active) | -85.4% (active) | -85.2% (active) | – |
| COc1cc(OC)cc(C2CC(=O)Nc3c2c(C)nn3-c2nc3ccccc3[nH]2)c1 (configuration not stated) | -8.64% (active) | 17.8% | 50.2% | 42.4% | -2.88% (active) | 14.6% | 7.11% (active) | – | 64.3% | 12.6% | 9.66% (active) | 24% | 7.95% (active) | 0.333% (active) | 69.1% | 30.5% | 39.1% |
| COc1cc(CCC[P+](c2ccccc2)(c2ccccc2)c2ccccc2)cc2c1OCO2 | 9.71% (active) | 29.5% | 59.1% | 12.4% | 82.4% | 28.8% | 19.7% | 45.5% | – | 11.5% | 3.36% (active) | 37.6% | 18.2% | 22.8% | 24.3% | 10.7% | 23.3% |
| CN(C)CCC=C1c2ccccc2C(C)(C)c2ccccc21 | 0.547% (active) | 88.9% | 59.4% | 76.5% | 99.7% | 61.3% | 80.1% | – | 77.6% | 81% | 66.9% | 86% | 81.2% | 53.1% | 10.4% | 76.9% | 94.5% |
| CC(C)C(=O)Nc1n[nH]c2cc(-c3cccc(NS(=O)(=O)C4CC4)c3)ccc12 | 66.1% | 82.2% | 87.4% | 52.8% | 62.3% | 64.6% | 57.8% | 77.7% | 98.1% | – | 12.9% | 74.5% | 33.2% | 52.5% | 83.4% | 61.3% | 42.3% |
| O=S(=O)(O)c1ccc(N/N=C/c2ccccc2Cl)cc1 | 98.7% | 115% | 104% | 112% | 112% | 101% | 119% | 111% | 110% | 106% | 102% | 108% | 99.2% | 104% | – | 116% | – |
| COc1ccc(C(=NN=C(N)N)c2ccc(OC)cc2)cc1 | 49.4% | 56.7% | 69.1% | 39.3% | 11% | 36.3% | 17% | 65% | 83.5% | 8.87% (active) | -35.2% (active) | 25.3% | 5.47% (active) | – | – | 21.2% | – |
| CSc1n(Cc2ccc3ccccc3c2)c(C)c[n+]1Cc1ccc2ccccc2c1 | -38.3% (active) | -3.48% (active) | 6.94% (active) | -7.94% (active) | 5.34% (active) | -55.6% (active) | -41.9% (active) | -23.3% (active) | – | 0.45% (active) | -66.2% (active) | 0.772% (active) | -62.8% (active) | -0.907% (active) | -91.1% (active) | -82.5% (active) | -23.4% (active) |
| O=C(O)c1ccc2c(c1)CCC2 | 99.8% | 107% | 105% | 107% | 107% | 103% | 119% | 134% | 111% | 106% | 115% | 108% | 100% | 105% | 115% | 113% | – |
| COc1ccc(NC(=O)CSc2nnc(-c3cc(-c4ccc(S(N)(=O)=O)cc4)nc4ccccc34)n2-c2ccccc2)cc1 | 57.9% | 75.4% | 92.8% | 88.6% | 89.8% | 77.9% | 95.1% | 75.6% | 104% | 58.2% | 92.2% | 97.6% | 78.8% | 73.9% | 101% | 92.7% | – |
| COc1ccc2c(c1)C(=O)/C(=C/c1ccc(OCC(=O)Nc3nccs3)cc1)O2 | -53.8% (active) | 19.1% | -31.5% (active) | 48.3% | 37.9% | – | -24.4% (active) | 56.2% | 56.9% | 75.2% | 92.5% | -24% (active) | 59.8% | 15.6% | 113% | 21.3% | -84.2% (active) |
| CCOc1c(C#N)nnc2c(C#N)c(NC(=O)c3ccccc3)nn12 | 111% | 93.8% | 102% | 110% | 97.1% | 101% | 106% | – | 100% | 98.8% | 102% | 102% | 93.4% | 100% | 104% | 101% | 102% |
| CC(C)=C[C@@H]1c2c(c3ccccc3n(C)c2=O)O[C@H]2c3c(c4ccccc4n(C)c3=O)OC(C)(C)[C@@H]12 | -36.8% (active) | 90.4% | 98.7% | 64.9% | 118% | – | 91.9% | 93.2% | – | 57.7% | 83.9% | 89.9% | 69.8% | 81.6% | 82.7% | 89.1% | 54.7% |
| CC(C)C(NC(=O)C1(NC(=O)OCc2ccccc2)CCCC1)C(=O)O (configuration not stated) | 111% | 110% | 94.8% | 124% | 96.2% | 107% | 120% | – | 104% | 103% | 109% | 96.9% | 105% | 97.6% | – | 111% | 83.7% |
| O=c1c2c3c(sc2n2c(-c4cn(-c5ccccc5)nc4-c4ccc(Cl)cc4)nnc2n1Cc1ccccc1)CCCC3 | 94.1% | 97.1% | 103% | 95.5% | 109% | – | 103% | 96.9% | 101% | 81.8% | 103% | 110% | 75.4% | 92.6% | 99.1% | 103% | 103% |
| O=C(N=c1oc2ccccc2cc1-c1cc2ccccc2[nH]1)c1ccc(Cl)cc1 | 38.5% | 50.5% | 89.3% | 57.7% | 57.3% | 29.7% | 50.5% | – | – | 47.5% | 96.4% | 25.1% | 30.4% | 20% | 81.9% | 29.1% | 76% |
| CCOC(=O)C/C(C)=N\NC(=O)c1ccncc1 | 90% | 99.2% | 98.3% | 98.2% | 101% | – | 105% | 115% | 98% | 92.1% | 91.7% | 107% | 93.2% | 89.3% | 98.7% | 107% | 97.8% |
| COc1ccc2c(c1)O/C(=C\c1cccc(OCC(=O)Nc3nc4ccccc4s3)c1)C2=O | 53.4% | 5.46% (active) | 95.7% | 81.7% | 99.1% | – | 88.6% | 93.8% | -60.1% (active) | 62.1% | 96.5% | 79% | 73.7% | 76.5% | – | 88.2% | -51.7% (active) |
